The panel holds about 79,000 compounds, 15% with a hit somewhere; the sample as a whole holds those more often. Active and inactive are the calls of the source. No stated cut-off is given here; in the data, active means growth inhibition above about 70%; inactive means the rest.
How the values were obtained:
[1] = NCI Yeast Anticancer Drug Screen. Data for the rad52 strain (AID 147);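 further: 0% = growth of vehicle-treated control cultures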; settings: S. cerevisiae rad52 mutant growth inhibition, stronger effect = higher value
In short: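 Read-out: growth inhibition versus vehicle-treated controls. Cells were a DNA repair-deficient yeast strain treated with compounds.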

[2] = NCI Yeast Anticancer Drug Screen. Data for the wt1 strain (AID 149);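 further: 0% = growth of vehicle-treated wt1 cultures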; settings: S. cerevisiae wt1 strain (SPY 50644) growth inhibition, stronger effect = higher value
In short: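 Yeast wt1 strain exposed to compounds; growth inhibition measured relative to vehicle-treated controls.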

[3] = NCI Yeast Anticancer Drug Screen. Data for the rad50EPP+ strain (AID 151);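 further: 0% = growth of vehicle-treated control cultures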; settings: S. cerevisiae rad50 mutant strain, stronger effect = higher value
In short: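 Growth inhibition read against vehicle controls in rad50EPP+ yeast, a strain altered in DNA damage repair, after compound exposure.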

[4] = NCI Yeast Anticancer Drug Screen. Data for the mgt1 strain (AID 153); settings: S. cerevisiae mgt1 mutant growth inhibition, stronger effect = higher value
In short: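 mgt1 yeast grown with test compound; read-out is growth inhibition versus vehicle-treated cultures.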

[5] = NCI Yeast Anticancer Drug Screen. Data for the rad50 strain (AID 155);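 further: 0% = growth of vehicle-only cultures of the same strain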; settings: S. cerevisiae rad50 strain growth inhibition, stronger effect = higher value
In short: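 Yeast carrying a defined DNA repair defect were exposed to test compounds, and growth was compared with vehicle-treated controls to give percent inhibition.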

[6] = NCI Yeast Anticancer Drug Screen. Data for the mec2-1 strain (AID 157); settings: S. cerevisiae mec2-1 strain, stronger effect = higher value
In short: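 Yeast mec2-1 mutant treated with compound. Readout: growth inhibition vs vehicle controls.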

[7] = NCI Yeast Anticancer Drug Screen. Data for the rad14 strain (AID 159);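 further: 0% = growth of vehicle-treated control cultures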; settings: S. cerevisiae rad14 strain growth inhibition, stronger effect = higher value
In short: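 Yeast cells carrying a defined DNA-repair defect were exposed to compounds, and growth inhibition was calculated relative to vehicle-treated control cultures.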

[8] = NCI Yeast Anticancer Drug Screen. Data for the sgs1 mgt1 strain (AID 161);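 further: 0% = growth of cultures given vehicle only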; settings: S. cerevisiae sgs1 mgt1 strain, stronger effect = higher value
In short: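 Mutant yeast exposed to compound; growth scored against vehicle-only wells.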

[9] = NCI Yeast Anticancer Drug Screen. Data for the CLN2oe strain (AID 163);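 further: 0% = growth of vehicle-only control cultures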; settings: S. cerevisiae CLN2oe strain, stronger effect = higher value
In short: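 Read-out: yeast growth inhibition, expressed relative to vehicle-only controls. The strain bears an engineered cell-cycle alteration.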

[10] = NCI Yeast Anticancer Drug Screen. Data for the cln2 rad14 strain (AID 165);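 further: 0% = growth equal to vehicle treated cultures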; settings: S. cerevisiae cln2 rad14 strain, stronger effect = higher value
In short: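 cln2 rad14 yeast strain; compound exposure; growth inhibition read vs vehicle controls.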

[11] = NCI Yeast Anticancer Drug Screen. Data for the bub3 strain (AID 167); settings: S. cerevisiae bub3 mutant strain, stronger effect = higher value
In short: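 Compounds were applied to a genetically altered yeast strain carrying a cell-cycle control defect. Growth inhibition was scored against vehicle-treated controls.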

[12] = NCI Yeast Anticancer Drug Screen. Data for the wt2 strain (AID 169);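 further: 0% = growth of vehicle-treated yeast cultures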; settings: S. cerevisiae wt2 strain growth inhibition, stronger effect = higher value
In short: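 Read-out: growth inhibition versus vehicle-treated control cultures after compound exposure of the yeast strain.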

[13] = NCI Yeast Anticancer Drug Screen. Data for the sgs1 strain (AID 173);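 further: 0% = growth of vehicle-only control cultures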; settings: S. cerevisiae sgs1 mutant, stronger effect = higher value
In short: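 Read-out: yeast growth inhibition relative to vehicle controls, following compound exposure of a strain with a defined DNA repair/cell cycle alteration.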

[14] = NCI Yeast Anticancer Drug Screen. Data for the mlh1 rad18 strain (AID 175); settings: S. cerevisiae mlh1 rad18 strain growth inhibition, stronger effect = higher value
In short: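 Yeast w/ defined DNA-repair lesions; compound exposure; growth vs vehicle controls → % inhibition.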

[15] = NCI Yeast Anticancer Drug Screen. Data for the rad18 strain (AID 177); settings: S. cerevisiae rad18 mutant growth inhibition, stronger effect = higher value
In short: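 Readout: growth inhibition vs vehicle controls. Cells: genetically altered yeast strain, DNA repair defect.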

[16] = at 5.0 µM (retest, dose inferred, filed as 0.5)
[17] = at 50.0 µM (retest, dose inferred, filed as 5.0)

Measured: growth inhibition

COc1cc2ccc(/C=C\[N+](=O)[O-])cc2cc1OC
inactive: [1]; at 1.2 µM 1% | [1]; at 3.7 µM 13% | [2]; at 1.2 µM -24% | [2]; at 3.7 µM -25% | [2]; at 11.0 µM -37% | [3]; at 1.2 µM 18% | [3]; at 3.7 µM 39% | [4]; at 1.2 µM -18% | [4]; at 3.7 µM -23% | [4]; at 11.0 µM 24% | [5]; at 1.2 µM -5% | [5]; at 3.7 µM 26% | [5]; [16] 44% | [5]; at 11.0 µM 51% | [6]; at 1.2 µM 10% | [6]; at 3.7 µM -34% | [6]; [16] 29% | [6]; at 11.0 µM 38% | [7]; at 1.2 µM -26% | [7]; at 3.7 µM -39% | [7]; at 11.0 µM -18% | [8]; [16] 11% | [9]; at 1.2 µM 12% | [9]; at 3.7 µM 0% | [9]; at 11.0 µM -4% | [10]; [16] -14% | [10]; [17] -25% | [11]; at 1.2 µM -30% | [11]; at 3.7 µM -21% | [11]; [16] 17% | [11]; at 11.0 µM -22% | [11]; [17] 53% | [12]; at 1.2 µM -14% | [12]; at 3.7 µM 4% | [12]; at 11.0 µM 22% | [13]; at 1.2 µM -4% | [13]; at 3.7 µM 16% | [13]; at 11.0 µM 47% | [14]; [16] 45% | [15]; at 1.2 µM -17% | [15]; at 3.7 µM -33% | [15]; at 11.0 µM 18%
active: [1]; at 11.0 µM 70% | [1]; at 33.0 µM 97% | [1]; at 100.0 µM 94% | [2]; at 33.0 µM 98% | [2]; at 100.0 µM 96% | [3]; at 11.0 µM 83% | [3]; at 33.0 µM 98% | [3]; at 100.0 µM 96% | [4]; at 33.0 µM 97% | [4]; at 100.0 µM 95% | [5]; at 33.0 µM 96% | [5]; [17] 99% | [5]; at 50.0 µM 91% | [5]; at 100.0 µM 94% | [6]; at 33.0 µM 97% | [6]; [17] 99% | [6]; at 50.0 µM 90.5% | [6]; at 100.0 µM 95% | [7]; at 33.0 µM 97% | [7]; at 100.0 µM 95% | [8]; [17] 85% | [8]; at 50.0 µM 90.7% | [9]; at 33.0 µM 91% | [9]; at 100.0 µM 95% | [10]; at 50.0 µM 86.1% | [11]; at 33.0 µM 85% | [11]; at 50.0 µM 91.9% | [11]; at 100.0 µM 95% | [12]; at 33.0 µM 98% | [12]; at 100.0 µM 97% | [13]; at 33.0 µM 98% | [13]; at 100.0 µM 97% | [14]; [17] 98% | [14]; at 50.0 µM 92.3% | [15]; at 33.0 µM 97% | [15]; at 100.0 µM 93%

Nc1ccc2c(c1)C(=O)c1cccc(N)c1C2=O
active: [1]; at 11.0 µM 89% | [1]; at 33.0 µM 93% | [1]; at 100.0 µM 92% | [3]; at 11.0 µM 92% | [3]; at 33.0 µM 97% | [3]; at 100.0 µM 92% | [4]; at 100.0 µM 81% | [5]; at 11.0 µM 92% | [5]; at 33.0 µM 95% | [5]; [17] 93% | [5]; at 50.0 µM 89.8% | [5]; at 100.0 µM 93% | [6]; at 100.0 µM 82% | [7]; at 100.0 µM 88% | [10]; [17] 77% | [11]; at 33.0 µM 72% | [11]; [17] 89% | [11]; at 100.0 µM 87%
inactive: [1]; at 1.2 µM 6% | [1]; at 3.7 µM 38% | [2]; at 1.2 µM -1% | [2]; at 3.7 µM 6% | [2]; at 11.0 µM 24% | [2]; at 33.0 µM 49% | [2]; at 100.0 µM 61% | [3]; at 1.2 µM 9% | [3]; at 3.7 µM 50% | [4]; at 1.2 µM -1% | [4]; at 3.7 µM 4% | [4]; at 11.0 µM 21% | [4]; at 33.0 µM 63% | [5]; at 1.2 µM 10% | [5]; at 3.7 µM 45% | [5]; [16] 51% | [6]; at 1.2 µM 4% | [6]; at 3.7 µM 16% | [6]; [16] 17% | [6]; at 11.0 µM 38% | [6]; at 33.0 µM 64% | [6]; [17] 68% | [6]; at 50.0 µM 53.9% | [7]; at 1.2 µM 5% | [7]; at 3.7 µM 11% | [7]; at 11.0 µM 29% | [7]; at 33.0 µM 57% | [8]; [16] -9% | [8]; [17] 66% | [8]; at 50.0 µM 42.9% | [9]; at 1.2 µM -2% | [9]; at 3.7 µM 3% | [9]; at 11.0 µM 19% | [9]; at 33.0 µM 37% | [9]; at 100.0 µM 48% | [10]; [16] 8% | [10]; at 50.0 µM 54.6% | [11]; at 1.2 µM -1% | [11]; at 3.7 µM 2% | [11]; [16] 6% | [11]; at 11.0 µM 25% | [11]; at 50.0 µM 57.1%

Reference: PubChem BioAssay (NCI)
